Values joined by “and” are separate entries in the source; they are usually repeats but may differ in a detail not shown here. Equal values may be shown once. Some compounds were tested as several samples or in several runs, with calls that do not always agree. Active and inactive are the calls of the source. The calls were made as follows: active = hit-call score of the fitted dose curve at least 0.9, where 1 is the maximum; inactive = score below 0.9.
test: BSK_3C_SRB: Viability Assessment in the BioMAP Diversity Plus: 3C Assay (AID 2283023); conditions: primary human endothelial cells (HUVEC);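 also: fitted both ways against DMSO so a hit may be signal rise or drop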
Experimental: BSK_3C is a cell-based, multiplexed-readout assay that uses umbilical vein endothelium, a human vascular primary cell, with measurements taken at 24 hours after chemical dosing in a 96-well plate.BSK_3C_SRB is an assay component measured in the BSK_3C assay. It measures 0.1% sulforhodamine related to cell death using Sulforhodamine staining technology.Data from the assay component BSK_3C_SRB was analyzed into 1 assay endpoint. This assay endpoint, BSK_3C_SRB, was analyzed with bidirectional fitting relative to DMSO as the negative control and baseline of activity. Using a type of viability reporter, gain or loss-of-signal activity can be used to understand changes in the signaling. Furthermore, this assay endpoint can be referred to as a primary readout, because this assay has produced multiple assay endpoints where this one serves a signaling function. To generalize the intended target to other relatable targets, this assay endpoint is annotated to the cell morphology intended target family, where the subfamily is cell conformation.
The levels of cell surface (or secreted, indicated by the prefix "s") biomarker endpoints were measured by ELISA. Overt cytotoxicity to cells in confluent adherent cultures (all systems other than the BT system) was assessed by measuring total protein levels using sulforhodamine B (SRB) staining in parallel cultures at the time of biomarker measurements, indicated as SRB endpoints. For proliferation assays for adherent cell types, individual cell types are cultured at sub-confluence and relative cell numbers quantified by SRB staining at time points optimized for each system (48 h: 3C and CASM3C systems; 72 h: BT and HDF3CGF systems; 96 h: SAg system). SRB was performed by staining cells with 0.1% SRB after fixation with 10% TCA and reading wells at 560 nm.Viability and proliferation of PBMC (T cells) was quantified by Alamar Blue reduction for the SAg and BT systems. For PBMC viability (referred to as PBMC Cytotoxicity within the assay endpoint names), cells were plated (75,000/well in a 96-well plate) and then chemical samples added for 1 h before addition of activators, SEB and TSST-1 (20 ng/mL final concentration each). Cells were incubated for 90 h. Then, Alamar Blue (20 uL/well) (Invitrogen, Cat DAL1100) was added for 6 h, and the plates were read with a fluorescence microplate reader at 546/580 nm (excitation/emission). For PBMC proliferation, cells were plated and activated as above but incubated for only 16 h prior to addition of Alamar Blue. Plates were read after 6 h.

| Structure (SMILES) | outcome | AC50 |
| --- | --- | --- |
| CCOC(=O)CCCCCCCCC(=O)OCC | inactive | – |
| C#C[C@]1(O)CC[C@H]2[C@@H]3CCc4cc(O)ccc4[C@H]3CC[C@@]21C | – | 6.09 µM (active) |
| CCOC(=O)C=Cc1ccccc1 | inactive | – |
| Nc1ccc(N)c([N+](=O)[O-])c1 | inactive | – |
| CCCCCCCCCCCCS | – | 26.5 µM (active) |
| O=S(=O)(O)C(F)(F)C(F)(F)OC(F)(F)C(F)(F)F | inactive | – |
| CC(=O)OC(C)(C)C1CC=C(C)CC1 (stereo not given) | – | 31.5 µM (active) |
| OCC(F)(OC(F)(F)C(F)(OC(F)(F)C(F)(F)C(F)(F)F)C(F)(F)F)C(F)(F)F (stereo not given) | – | 4.48 µM (active) and 3.3 µM (active) |
| CC(=O)OCC=C(C)CCC=C(C)CCC=C(C)C | inactive | – |
| c1ccc(Sc2ccccc2)cc1 | – | 32.3 µM (active) |
| CCCCOCCOCCO | inactive | – |
| C=C(C)C(=O)OCCC(F)(F)C(F)(F)C(F)(F)C(F)(F)C(F)(F)C(F)(F)C(F)(F)C(F)(F)F | inactive | – |
| c1ccc2c(c1)-c1ccc3ccc4cccc5cc-2c1c3c45 | inactive | – |
| O=C(O)C(F)(F)OC(F)(F)C(F)(F)OC(F)(F)C(F)(F)C(F)(F)C(F)(F)F | inactive | 46 µM (active) |
| CCCCCCCCCC(=O)OCC | – | 32 µM (active) |
| COc1ccccc1NC(=O)CC(C)=O | inactive | – |
| CCCCN(CCO)CCO | inactive | – |
| C=C1CC/C=C(\C)CC[C@@H]2[C@@H]1CC2(C)C | – | 29.8 µM (active) |
| C=CC(=O)OCC(CO)(COC(=O)C=C)COC(=O)C=C | – | 0.294 µM (active) |
| CC(C)CCCC(C)(C)O | inactive | – |

| Structure (SMILES) | outcome | AC50 |
| --- | --- | --- |
| NC(=O)c1c(Cl)cccc1Cl | inactive | – |
| CC(C)(CO)CO | inactive | – |
| CCCCCCCC1CCCC1=O (stereo not given) | – | 32.9 µM (active) |
| C=C(C)C(N)=O | inactive | – |
| CCC(=O)OCC=Cc1ccccc1 | inactive | – |
| O=C(c1ccc(OCCN2CCCCC2)cc1)c1c(-c2ccc(O)cc2)sc2cc(O)ccc12 | – | 18.8 µM (active) |
| O=S1(=O)CC(Cl)(Cl)C(Cl)(Cl)C1 | – | 5.02 µM (active) |
| OCCN1CCOCC1 | inactive | – |
| COC(=O)c1ccc(C(=O)OC)cc1 | inactive | – |
| O=C(O)C(F)(F)C(F)(F)C(F)(F)C(F)(F)C(F)(F)C(F)(F)C(F)(F)C(F)F | inactive | – |
| O=C1OC2(c3ccc(O)cc3Oc3cc(O)ccc32)c2ccccc21 | inactive | – |
| CC(=O)c1ccc(C)cc1 | inactive | – |
| CCCO[Si](OCCC)(OCCC)OCCC | inactive | – |
| CC(=O)CCC=C(C)CCC=C(C)C | inactive | – |
| CC1=CC(C)C(C=O)C(C)C1 (stereo not given) (tested in a mixture with another compound) | inactive | – |
| CC(C)Cc1ccc(C(C)C(=O)O)cc1 (stereo not given) | inactive | – |
| C=C(F)C(=O)OC(C(F)(F)F)C(F)(F)F | inactive | – |
| CC(C)(C)c1cccc(O)c1 | inactive | – |
| CC=CC(=O)C1=C(C)C=CCC1(C)C | inactive | – |
